Screens deposited in PubChem by National Center for Advancing Translational Sciences (NCATS).
Hits are enriched below; roughly 3.6% of the tested compounds scored in any of these assays.
Epigenetic derep: epigenetic control regulation, reporter derepression | murine LDR cells, GFP reporter derepression, 30 h | AID 1865 | 280,000 compounds, 0.2% hits | Potency, µM (highest dose often 53.9 µM), most hits filed as activators; also: nearly all actives have a fitted effect of over 60% in size
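Derepression of a silenced CMV-GFP reporter in murine LDR cells is scored by enumerating GFP-positive cells with a laser-scanning microplate cytometer after 30 hours of treatment at 37 C.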
Sfp inh: Sfp phosphopantetheinyl transferase inhibition; Q9F4F7; Potency, µM, most hits filed as inhibitors; Biochemical Sfp PPTase activity, qHTS; 310,000 compounds, 3.5% hits;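 also: the enzyme is Sfp with the accession as filed and its product quenches rhodamine fluorescence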
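Step 1, compound plus 15 nM Sfp-PPTase, 15 min, room temperature. Step 2, add rhodamine-CoA (5 uM) and BHQ-2-YbbR (12.5 uM). Step 3, read 525/598 nm fluorescence at 0 and 30 min.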
KAT2A inh: GCN5L2 (KAT2A) acetyltransferase inhibition | Q92830 | GCN5L2 HAT assay, ThioGlo1 CoA-SH fluorescence | Potency, µM (top dose mostly 58.9 µM), hits mostly inhibitors | 390,000 compounds, 0.21% hits | AID 504327
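Free CoA generated was detected with ThioGlo1 (50uM) fluorescence at Ex340nm/Em540nm, read immediately and after 20 min at room temperature. Enzyme, 20 nM in HEPES pH 7.5 buffer, saw compounds 15 min before adding 75uM H3(1-25) peptide and 70uM acetyl-CoA.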
NPSR antagonist: antagonists of human neuropeptide S receptor cAMP signaling. CHO-NPSR cells, cAMP TR-FRET, antagonist mode. Q6W5P4. AID 1461. 220,000 compounds, 1% hits. Potency, µM (series often up to 38.3 µM), most hits filed as inhibitors; also: nearly all actives have a fitted effect of over 50% in size
Target sequence (Q6W5P4 whole entry, looked up): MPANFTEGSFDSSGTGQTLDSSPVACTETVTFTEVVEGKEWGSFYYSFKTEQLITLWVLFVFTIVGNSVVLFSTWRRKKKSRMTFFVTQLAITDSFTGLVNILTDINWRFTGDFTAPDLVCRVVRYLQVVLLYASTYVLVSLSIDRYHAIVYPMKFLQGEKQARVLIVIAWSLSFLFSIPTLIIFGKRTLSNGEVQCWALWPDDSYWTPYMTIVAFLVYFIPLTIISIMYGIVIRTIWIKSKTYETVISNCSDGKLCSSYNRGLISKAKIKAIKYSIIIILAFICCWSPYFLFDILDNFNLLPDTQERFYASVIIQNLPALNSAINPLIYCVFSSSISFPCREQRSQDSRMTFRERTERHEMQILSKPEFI
KDM4E inh: blocks human JMJD2E demethylase activity | B2RXH2 | JMJD2E catalytic domain, FDH-coupled NADH fluorescence (FDH is formaldehyde dehydrogenase) | Potency, µM (highest dose often 57.1 µM), most hits filed as inhibitors | 230,000 compounds, 1.6% hits; active = well fitted inhibition curve with a large enough effect, not every such curve was filed as active; inconclusive = small, poorly fitted or top-dose-only effect, or another doubt; inactive = no such curve, though single readings can be large or run the other way; also: nearly all actives have a fitted effect of over 50% in size
Target sequence (B2RXH2 1-337 limits assumed): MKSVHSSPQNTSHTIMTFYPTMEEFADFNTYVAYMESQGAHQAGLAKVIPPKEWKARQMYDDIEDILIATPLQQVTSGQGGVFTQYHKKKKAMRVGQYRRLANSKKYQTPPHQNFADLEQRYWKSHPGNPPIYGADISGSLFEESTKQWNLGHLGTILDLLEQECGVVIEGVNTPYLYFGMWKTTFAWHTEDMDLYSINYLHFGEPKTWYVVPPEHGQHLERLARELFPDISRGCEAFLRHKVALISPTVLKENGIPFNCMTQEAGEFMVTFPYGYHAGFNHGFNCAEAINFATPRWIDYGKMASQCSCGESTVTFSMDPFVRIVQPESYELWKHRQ
IMPase Li cell: membrane-permeable IMPase blocker, potentiated with lithium. Potency, µM (doses to about 59.4 µM), actives largely listed as inhibitors. CHO-M1 cells, IP1 TR-FRET (IP-One), carbachol + lithium. 210,000 compounds, 0.35% hits;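 also: IP1 builds up when IMPase is blocked and the TR-FRET signal falls; nearly all actives have a fitted effect of over 50% in size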
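CHO cells stably expressing M1 receptor (2000/well, cultured 16–30 h) treated 30 min at 37C with compound plus low lithium. Cytosolic IP1 by TR-FRET (665/620 ratio and 620 channel) after 10 min lysis; AC50 by Hill fit.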
Hits are given with their value; n = inactive; u = inconclusive; x = not tested or not shown; ! = a repeat was not active; [ ] = dose if it differs, or a comment. Unless noted, calls follow the shape of the dose curve; as a rule, active = well fitted curve in the direction sought with a large enough effect; inconclusive = small, poorly fitted or top-dose-only effect, or another doubt; inactive = no such curve, though single readings can be large; an effect the other way counts as inactive or inconclusive.

SMILES	Epigenetic derep	Sfp inh	KAT2A inh	NPSR antagonist	KDM4E inh	IMPase Li cell
C/C=C/C=C/C(=O)N1CC2(CC(c3cccc(NC(=O)/C=C/C)c3)=NO2)C[C@@H]1C(N)=O (stereo partly specified)	n	28µM	n	n	n	x
CC(=O)OCC1OC(C#CC2=CCCCC2)C=CC1OC(C)=O (stereo unspecified)	n[10.1 µM]	n	x	x	x	x
COc1ccc(OC)c(NC(=S)NCCCN2CCOCC2)c1	n	50µM	n	n	n	n
CCOC(=O)C1CCCN(S(=O)(=O)c2csc(C(N)=O)c2)C1 (stereo unspecified)	n	x	n	x	x	x
CCc1ccc(C(=O)c2cn(CC(=O)Nc3ccc4c(c3)OCO4)c3ccc(CC)cc3c2=O)cc1	n	x	n	x	x	x
CC(Cc1nnc(N)s1)c1ccccc1 (stereo unspecified)	x	50.1µM	n	x	x	x
O=C(CNS(=O)(=O)c1ccccc1)OCC(=O)c1ccc([N+](=O)[O-])cc1	n	79µM	n	n	n	n
CCSc1nnc(-c2ccccc2SC)o1	n	n	n	n	u	11.2µM
CC(C)N1C(=O)S/C(=C/c2ccc3c(c2)n(C)c(=O)n3C)C1=O	n	n	n	n	n	n
Cc1ccc([N+](=O)[O-])c(N)c1	x	x	x	x	x	n
Cc1cc(C(=O)COC(=O)Cn2c(C(F)(F)F)nc3ccccc32)c(C)n1Cc1ccco1	n	u	n	n	n	n
O=C(NC(=S)Nc1ccc(Cc2ccncc2)cc1)c1ccc(F)cc1	n	50µM	n	n	n	n
COC(=O)Cn1c(C2CC(=O)N(c3c(C)cccc3C)C2)nc2ccccc21 (stereo unspecified)	n	x	n	x	x	x
Cc1cc(O)c(C(C)C)cc1CN1CCCCC1	x	x	x	x	x	n
CNc1sc(C(=O)c2ccccc2F)c(N)c1-c1nc2ccccc2s1	n	n	n	4µM	n	n
O=C1CCCC(O)=C1C(C#Cc1ccccc1)C1=C(O)CCCC1=O	n	n	n	n	u	n
C#CCCCO/N=C1/C[C@@H](O)[C@@H](O)[C@@H]2[C@@H]3C(=O)N(Cc4ccc5c(c4)OCO5)C(=O)[C@H]3CC[C@H]12	n[10.1 µM]	n	x	x	x	x
Cc1csc(NC(=O)C2CCCCC2C(=O)O)n1 (stereo unspecified)	n	n	n	n	n	n
C=CCOc1ccc(C2C(C(=O)c3ccco3)=C(O)C(=O)N2c2nnc(C)s2)cc1 (stereo unspecified)	n	7.08µM	n	n	n	11.2µM
CCc1nn(Cc2cccc(F)c2)c(=O)c2cc3cc(C)ccc3n12	n	x	n	x	x	x
O=C1C(=C2CCCCC2)SC(=S)N1Cc1ccco1	u	39.8µM	n	n	n	n
CCn1c(SCC(=O)N2CCCC2)nnc1-c1ccc(N)cc1	n	n	n	n	n	n
Cc1cc(=O)[nH]c(N2CCCC2)n1	n	n	n	n	n	n
CSC(SC)=C(C#N)C(=O)c1ccccc1	n	7.9µM	n	u	n	x
CCOC(=O)c1c(-c2ccc(C)s2)csc1N	n	11µM	n	n	n	n
SMILES	Epigenetic derep	Sfp inh	KAT2A inh	NPSR antagonist	KDM4E inh	IMPase Li cell
Fc1ccc(COc2ccccc2CNCc2ccncc2)cc1	n	n	n	n	n	n
CCOC(=O)CN=C1CC(C)(C)CC2=C1Sc1ncnc(N(C)C)c1N2	n	10µM	n	n	u	n
Cc1ccc(N)c(Cl)c1	x	n	n	x	x	x
CC(C)(C)C(=O)[C@H](C(c1ccccc1)N1CCOCC1)N1CCOCC1 (stereo partly specified)	x	x	x	x	x	n
COc1cccc(C2NC(C(=O)O)CCC2C)c1 (stereo unspecified)	n[10.1 µM]	n	x	x	x	x
CCC(CC)c1nnc(NC(=O)CCc2ccc(OC)cc2)s1	x	44.7µM	u	x	x	x
CN(C)c1ncc2nc(-c3ccccc3)c(=O)n(Cc3ccc(F)cc3)c2n1	x	n	n	x	x	n
Cc1ccc(-c2nn3c(-c4ccco4)nnc3c3ccccc23)cc1S(=O)(=O)NCC1CCCO1 (stereo unspecified)	n	50.1µM	n	n	n	u
CNc1ccccc1C(=O)N1CCc2c([nH]c3ccccc23)C1=O	n	n	u	x	u	n
Cc1cc(=O)c2c(O)c3c(O)cc(=O)c4c3c3c(cc(O)c1c23)C(C)(C)C=4O	15.8µM	56.2µM!	x	x	n	n
C/C=C/C(=O)Nc1cccc(C2=NOC3(C2)C[C@H](C(N)=O)N(C(=O)/C=C/C)C3)c1 (stereo partly specified)	n	n	n	n	n	x
Oc1cc2c(cc1O)C(c1ccccc1)CNCC2 (stereo unspecified)	n	79µM!	n	n	20µM	n
O=C(N/N=C/C=C\c1ccco1)c1cccnc1	n	32µM	n	n	n	n
CCC(C)C(NC(=O)OC(C)(C)C)C(=O)NC1COC2CC(n3cc(F)c(=O)[nH]c3=O)OC12 (stereo unspecified)	x	n	x	x	x	x
COc1ccc(-c2csc(NC(=S)NC(=O)/C=C/c3ccccc3)n2)cc1Br	n	n	n	n	n	x
COC(=O)C1=C(C(=O)OC)C(c2ccc(OC)c(OC)c2)c2sc(=O)[nH]c2S1 (stereo unspecified)	n	20µM	u	n	u	n
O=c1c(Cl)c(Cl)cnn1Cc1ccccc1Cl	n	n	n	6.3µM	n	n
CCOC(=O)c1[nH]c(C)c(C(=O)N2CCc3c([nH]c4ccccc34)C2c2ccccn2)c1C (stereo unspecified)	n	n	n	u	n	n
COc1cccc(-c2cc3nc(-c4ccccc4)cc(N4CCC5(CC4)OCCO5)n3n2)c1	n	n	n	n	u	11µM
Cc1ccc(-c2cc(C(F)(F)F)n3nc(C(=O)Nc4sc5c(c4C#N)CCC(C)C5)cc3n2)cc1 (stereo unspecified)	n	x	n	x	x	x
Cn1c(=O)c2c(nc(N/N=C/c3cccs3)n2C)n(C)c1=O	n	n	n	n	n	x
c1ccc2c(c1)[nH]c1c(N3CCOCC3)ncnc12	n	n	n	n	u	n
CCOc1ccc(C2NC(=O)C(C#N)=C(S)N2c2ccc(C)cc2)cc1OC (stereo unspecified)	n	45µM	n	n	n	n
CC(NC(=O)Cc1cc(F)cc(F)c1)C(=O)NC(C(=O)OC(C)(C)C)c1ccccc1 (stereo unspecified)	x	n	n	x	x	x
COc1ccc(S(=O)(=O)NCCCC(=O)Nc2ccc(Sc3ccc(N)cc3)cc2)cc1	x	n	n	x	x	x
SMILES	Epigenetic derep	Sfp inh	KAT2A inh	NPSR antagonist	KDM4E inh	IMPase Li cell
CC(=NCCc1c(C)[nH]c2ccc(OC(F)(F)F)cc12)C1=C(O)CC(c2ccccc2)CC1=O (stereo unspecified)	n	u	n	10µM	n	n
COc1ccc(NC(=S)N(CCCN2CCC(C)CC2)Cc2cccs2)cc1Cl	n	32µM	n	n	n	n
CN1/C(=C\C(=O)c2cccnc2)Sc2ccccc21	n	22µM	n	n	n	n
CC(=O)Nc1ccc(C2CC(c3ccc(Cl)cc3)=NN2c2ccccc2)cc1 (stereo unspecified)	x	n	32µM	x	x	x
Cc1nnn(-c2nonc2N)c1C(=O)N/N=C/c1cccc2ccccc12	n	n	n	n	u	n
c1ccc(C2=Nc3ccccc3SC2c2nc3ccccc3[nH]2)cc1 (stereo unspecified)	n	40µM	x	n	u	n
Oc1c(C(c2ccco2)N2CCN(C(c3ccccc3)c3ccccc3)CC2)sc2ncnn12 (stereo unspecified)	n	50µM	n	u	n	n
